The results in this text go back to PubChem BioAssay (NCATS).

Molecules are shown by their SMILES. Results filed as inconclusive are left out. Active and inactive are the calls of the source. Calls come from the whole dose curve; as a rule, active = well fitted cell-killing curve with a large enough effect; inconclusive = small, poorly fitted or top-dose-only effect, or effect the other way; inactive = no such curve, though single readings can be large or run the other way.
Potency is the fitted concentration of half-maximal effect.

A short description of the first assay: Quantitative High-Throughput drug screen in 47 multiple myeloma cell lines against the NCATS MIPE library collection: KMS11_JCRBsus cell viability assay (AID 1919873). Note: nearly all actives have a fitted effect of over 50% in size. Conditions: KMS11 myeloma viability, CellTiter-Glo ATP luminescence, 48 h; series mostly up to 45.8 µM. The essentials: (§1)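 ATP-based CellTiter-Glo luminescence after 48 h drug exposure (37 °C, 5% CO2) of 500 myeloma cells per well. DMSO-only wells set 100% viability, media-only wells 0%; MIPE 4.0 library added by pin tool.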
On the technique in general: ATP-based viability assays read luminescence as a measure of living cells.
In the case of `CC=C1NC(=O)[C@H]2CSSCCC=C[C@H](CC(=O)N[C@H](C(C)C)C(=O)N2)OC(=O)[C@H](C(C)C)NC1=O`, the Potency was 18.7 nM (active).
Still for that read-out and setting: for `O=C(Nc1nc2cccc(-c3ccc(CN4CCS(=O)(=O)CC4)cc3)n2n1)C1CC1` the value was 13200 nM (active).
Regarding `COCCn1c2c([n+](Cc3cnccn3)c1C)C(=O)c1ccccc1C2=O`, the Potency is 13.2 nM (active).
Still for that read-out and setting: for `CCc1c2c(nc3ccc(O)cc13)-c1cc3c(c(=O)n1C2)COC(=O)[C@]3(O)CC` the value was 662 nM (active); for `CCC[C@H](NC(=O)C(C#N)=Cc1cccc(Br)n1)c1ccccc1`, 2960 nM (active); for `CC(NCc1ccc2c(c1)nc(NC(=O)c1ccc(-c3cn[nH]c3)s1)n2CC(C)(C)O)C(C)(C)C` (configuration not stated), 209 nM (active).
On the same count and under the same terms, for `CNC(=O)c1c(F)cccc1Nc1nc(Nc2cc3c(cc2OC)CCN3C(=O)CN(C)C)nc2[nH]ccc12` the value was 66.2 nM (active); for `CC(C)CC(=O)Nc1n[nH]c2c1CN(C(=O)C1CCN(C)CC1)C2(C)C`, 1480 nM (active).
As to `COc1cc2c(cc1-c1c(C)noc1C)ncc1[nH]c(=O)n([C@H](C)c3ccccn3)c12`, the Potency is 264 nM (active).
Still for that read-out and setting: for `COc1cc(=C2C=c3ccccc3=N2)[nH]c1=Cc1[nH]c(C)cc1C` the value was 1050 nM (active); for `Nc1nc(Nc2ccc(S(N)(=O)=O)cc2)nn1C(=O)c1c(F)cccc1F`, 7430 nM (active).
Regarding `NC(=O)c1c(OCc2c(F)cc(Br)cc2F)nsc1NC(=O)NCCCCN1CCCC1`, the Potency is 20900 nM (active).
Still for that read-out and setting: for `CCOC(=O)C1=C(C)NC2=C(C(=O)CC(C)(C)C2)C1c1ccc(-c2ccccc2)cc1` (configuration not stated) the value was 18700 nM (active); for `Nc1cc(C(F)(F)F)c(-c2cc(N3CCOCC3)nc(N3CCOCC3)n2)cn1`, 66.2 nM (active); for `O=C(Nc1cn[nH]c1-c1nc2ccc(CN3CCOCC3)cc2[nH]1)NC1CC1`, 1320 nM (active).
The same measure, in the same setting: the same measure for `C[C@@]12O[C@@H](C[C@]1(O)CO)n1c3ccccc3c3c4c(c5c6ccccc6n2c5c31)CNC4=O`: 418 nM (active).
The same measure, in the same setting: for `O=C(CCCCCCC(=O)Nc1ccc([C@H]2O[C@@H](CSc3nc(-c4ccccc4)c(-c4ccccc4)o3)C[C@@H](c3ccc(CO)cc3)O2)cc1)NO` the value was 11800 nM (active).
In the case of `NC1(Cc2ccc(Cl)cc2)CCN(c2ncnc3[nH]ccc23)CC1`, the Potency is 10500 nM (active).
Same read-out and setting: the same measure for `CC(C)[C@H](C(=O)Nc1ccc(C(=O)NO)cc1)c1ccccc1`: 469 nM (active); for `COC(=O)Nc1ccc(-c2nc(N3CCOCC3)c3cnn(C4CCN(Cc5cccnc5)CC4)c3n2)cc1`: 29.6 nM (active); for `CCC1=C[C@@H]2CN(C1)Cc1c([nH]c3ccccc13)[C@@](C(=O)OC)(c1cc3c(cc1OC)N(C)[C@@H]1[C@@](O)(C(=O)OC)[C@H](OC(C)=O)[C@]4(CC)C=CCN5CC[C@]31[C@@H]54)C2`: 8.3 nM (active).
The same measure, in the same setting: for `CN1CCN(Cc2ccc(NC(=O)Nc3ccc(Oc4cc(NC(=O)C5CC5)ncn4)cc3)cc2C(F)(F)F)CC1` the value was 235 nM (active).
Same read-out and setting: for `C=CC(=O)Nc1cc2c(Nc3ccc(F)c(Cl)c3)ncnc2cc1OCCCN1CCOCC1` the value was 9350 nM (active); for `O=C(Cc1ccc(-c2ccc(OCCN3CCOCC3)cc2)cn1)NCc1ccccc1`, 10.5 nM (active); for `CC(C)c1ccc(Cn2ccc3c4c(N)nc(NC5CC5)nc4ccc32)cc1`, 1050 nM (active).
`COCCOc1ccc2c(c1)ncn2-c1ccc2cccc(N3CCC(N)CC3)c2n1`: the Potency is 5260 nM (active).
On the same count and under the same terms, the same measure for `Cc1ccc(-c2ncn(-c3ccc(Nc4nccc(-c5cccc(N6CCOCC6)c5)n4)cc3)n2)cn1`: 74.3 nM (active); for `CC[C@@]1(O)C(=O)OCc2c1cc1n(c2=O)Cc2cc3cc(O)ccc3nc2-1`: 1180 nM (active).
Still for that read-out and setting: the same measure for `CC(C)c1cnn2c(NCc3ccccc3)cc(N[C@@H](CO)[C@H](O)CO)nc12`: 148 nM (active).
On the same count and under the same terms, the same measure for `C[C@@H](Oc1cc(-c2cnn(C3CCNCC3)c2)cnc1N)c1c(Cl)ccc(F)c1Cl`: 2640 nM (active).
On to `COc1cccc2nc(-c3cccs3)nc(NN3C(=O)C=C(C)C3=O)c12`, for which the Potency is 8.3 nM (active).

A further assay is described as follows: Quantitative High-Throughput drug screen in 47 multiple myeloma cell lines against the NCATS MIPE library collection: KMS28BM_JCRB cell viability assay (AID 1919874). Note: nearly all actives have a fitted effect of over 35% in size. Conditions: CellTiter-Glo ATP, 48 h; series mostly up to 45.8 µM. The essentials:
as §1
For the molecule `CC=C1NC(=O)[C@H]2CSSCCC=C[C@H](CC(=O)N[C@H](C(C)C)C(=O)N2)OC(=O)[C@H](C(C)C)NC1=O`, the Potency is 16.6 nM (active).
As for `O=C(Nc1nc2cccc(-c3ccc(CN4CCS(=O)(=O)CC4)cc3)n2n1)C1CC1`, the Potency is 14800 nM (active).
For `COCCn1c2c([n+](Cc3cnccn3)c1C)C(=O)c1ccccc1C2=O`, the Potency is 14.8 nM (active).
Same read-out and setting: for `CCc1c2c(nc3ccc(O)cc13)-c1cc3c(c(=O)n1C2)COC(=O)[C@]3(O)CC` the value was 74.3 nM (active); for `CCC[C@H](NC(=O)C(C#N)=Cc1cccc(Br)n1)c1ccccc1`, 2640 nM (active).
In the case of `CC(NCc1ccc2c(c1)nc(NC(=O)c1ccc(-c3cn[nH]c3)s1)n2CC(C)(C)O)C(C)(C)C` (configuration not stated), the Potency is 332 nM (active).
On the same count and under the same terms, the same measure for `CNC(=O)c1c(F)cccc1Nc1nc(Nc2cc3c(cc2OC)CCN3C(=O)CN(C)C)nc2[nH]ccc12`: 118 nM (active); for `CC(C)CC(=O)Nc1n[nH]c2c1CN(C(=O)C1CCN(C)CC1)C2(C)C`: 2350 nM (active).
As to `COc1cc2c(cc1-c1c(C)noc1C)ncc1[nH]c(=O)n([C@H](C)c3ccccn3)c12`, the Potency was 332 nM (active).
For the molecule `COc1cc(=C2C=c3ccccc3=N2)[nH]c1=Cc1[nH]c(C)cc1C`, the Potency was 935 nM (active).
Still for that read-out and setting: for `Nc1nc(Nc2ccc(S(N)(=O)=O)cc2)nn1C(=O)c1c(F)cccc1F` the value was 6620 nM (active).
`Nc1cc(C(F)(F)F)c(-c2cc(N3CCOCC3)nc(N3CCOCC3)n2)cn1`: the Potency was 41.8 nM (active).
Same read-out and setting: the same measure for `O=C(Nc1cn[nH]c1-c1nc2ccc(CN3CCOCC3)cc2[nH]1)NC1CC1`: 1050 nM (active); for `C[C@@]12O[C@@H](C[C@]1(O)CO)n1c3ccccc3c3c4c(c5c6ccccc6n2c5c31)CNC4=O`: 833 nM (active).
Turning to `CNC(=O)c1cc(Oc2ccc(NC(=O)Nc3cc(C(C)(C)C)nn3-c3ccc4ncccc4c3)c(F)c2)ccn1`, the Potency was 9350 nM (active).
On the same count and under the same terms, for `O=C(CCCCCCC(=O)Nc1ccc([C@H]2O[C@@H](CSc3nc(-c4ccccc4)c(-c4ccccc4)o3)C[C@@H](c3ccc(CO)cc3)O2)cc1)NO` the value was 13200 nM (active); for `NC1(Cc2ccc(Cl)cc2)CCN(c2ncnc3[nH]ccc23)CC1`, 4180 nM (active).
The same measure, in the same setting: the same measure for `CC(C)[C@H](C(=O)Nc1ccc(C(=O)NO)cc1)c1ccccc1`: 526 nM (active); for `COC(=O)Nc1ccc(-c2nc(N3CCOCC3)c3cnn(C4CCN(Cc5cccnc5)CC4)c3n2)cc1`: 418 nM (active).
Still for that read-out and setting: the same measure for `C#Cc1cccc(Nc2ncnc3cc(OC)c(OCCCCCCC(=O)NO)cc23)c1`: 33.2 nM (active); for `CCC1=C[C@@H]2CN(C1)Cc1c([nH]c3ccccc13)[C@@](C(=O)OC)(c1cc3c(cc1OC)N(C)[C@@H]1[C@@](O)(C(=O)OC)[C@H](OC(C)=O)[C@]4(CC)C=CCN5CC[C@]31[C@@H]54)C2`: 4.7 nM (active); for `CN1CCN(Cc2ccc(NC(=O)Nc3ccc(Oc4cc(NC(=O)C5CC5)ncn4)cc3)cc2C(F)(F)F)CC1`: 209 nM (active).
For the molecule `C=CC(=O)Nc1cc2c(Nc3ccc(F)c(Cl)c3)ncnc2cc1OCCCN1CCOCC1`, the Potency is 5260 nM (active).
Still for that read-out and setting: for `O=C(Cc1ccc(-c2ccc(OCCN3CCOCC3)cc2)cn1)NCc1ccccc1` the value was 14.8 nM (active).
On the same count and under the same terms, the same measure for `CC(C)c1ccc(Cn2ccc3c4c(N)nc(NC5CC5)nc4ccc32)cc1`: 1660 nM (active); for `COCCOc1ccc2c(c1)ncn2-c1ccc2cccc(N3CCC(N)CC3)c2n1`: 16600 nM (active).
With `Cc1ccc(-c2ncn(-c3ccc(Nc4nccc(-c5cccc(N6CCOCC6)c5)n4)cc3)n2)cn1`, the Potency is 74.3 nM (active).
Same read-out and setting: the same measure for `CC[C@@]1(O)C(=O)OCc2c1cc1n(c2=O)Cc2cc3cc(O)ccc3nc2-1`: 209 nM (active).
Still for that read-out and setting: for `CC(C)c1cnn2c(NCc3ccccc3)cc(N[C@@H](CO)[C@H](O)CO)nc12` the value was 296 nM (active).
Still for that read-out and setting: the same measure for `C[C@@H](Oc1cc(-c2cnn(C3CCNCC3)c2)cnc1N)c1c(Cl)ccc(F)c1Cl`: 8330 nM (active).
As for `COc1cccc2nc(-c3cccs3)nc(NN3C(=O)C=C(C)C3=O)c12`, the Potency is 33.2 nM (active).
